# From PubChem BioAssay (Tox21)
# Where “and” joins values, the source holds several entries; their conditions need not be identical. Equal entries are not always repeated. Some compounds were tested as several samples or in several runs, with calls that do not always agree. Calls of active or inactive are those of the source. Where a call stands in place of a potency, no number is given. Unless noted, the call rests on the fitted dose curve; in most records, active means well fitted curve in the direction sought with a large enough effect in the repeat runs; inconclusive means weak or mixed curves; inactive means no such curve, though single readings can be large; an effect the other way counts as inactive or inconclusive.
# How the values were obtained:
# [1] = qHTS assay to identify small molecule antagonists of the thyroid receptor (TR) signaling pathway - cell viability counter screen (AID 743064); further: nearly all actives have a fitted effect of over 50% in size; further: potency means the concentration at half of the fitted maximal effect
# Procedure, shortened: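 Compounds were tested on GH3.TRE-Luc cells in the presence of T3 at 1 nM final. Following 23.5 h at 37 °C, cell viability was quantified by CellTiter-Fluor.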
# [2] = tested on: thyroid hormone receptor (rat, GH3 cells); experiment: qHTS assay to identify small molecule agonists of the thyroid receptor (TR) signaling pathway (AID 743066; calls by dose curve)
# [3] = target: Estrogen receptor (Homo sapiens) (UniProt P03372); experiment: qHTS assay to identify small molecule antagonists of the estrogen receptor alpha (ER-alpha) signaling pathway (AID 743069; active means well fitted curve in the direction sought with a large enough effect in the signal ratio in the repeat runs, not every such curve was filed as active; inconclusive means weak or mixed curves, or effect the other way; inactive means no such curve, though single readings can be large or run the other way; the % refers to the signal ratio)
# Chain of Estrogen receptor (Homo sapiens) (P03372 whole entry, looked up): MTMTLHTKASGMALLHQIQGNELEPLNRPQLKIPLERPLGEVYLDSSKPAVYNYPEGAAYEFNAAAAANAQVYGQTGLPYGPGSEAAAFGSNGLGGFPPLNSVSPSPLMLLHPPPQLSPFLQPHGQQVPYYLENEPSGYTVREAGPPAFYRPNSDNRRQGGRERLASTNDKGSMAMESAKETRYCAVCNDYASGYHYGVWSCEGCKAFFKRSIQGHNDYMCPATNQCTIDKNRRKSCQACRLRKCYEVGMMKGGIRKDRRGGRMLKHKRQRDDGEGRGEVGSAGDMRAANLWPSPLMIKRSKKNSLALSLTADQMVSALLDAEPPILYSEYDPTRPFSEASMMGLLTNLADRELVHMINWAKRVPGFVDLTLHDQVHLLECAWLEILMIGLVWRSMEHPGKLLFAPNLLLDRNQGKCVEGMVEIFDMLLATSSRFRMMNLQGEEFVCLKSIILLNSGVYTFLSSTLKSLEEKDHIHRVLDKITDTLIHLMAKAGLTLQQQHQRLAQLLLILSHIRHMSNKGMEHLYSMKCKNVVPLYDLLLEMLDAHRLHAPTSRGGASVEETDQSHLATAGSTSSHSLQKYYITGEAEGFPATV
# Procedure, shortened: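 Antagonist mode: compounds in DMSO were co-added with 17beta-estradiol to ER-alpha-bla HEK293 cells (2% charcoal-stripped serum) and left 18 h at 37C. Reporter inhibition was measured as FRET fluorescence after 2 h LiveBLAzer substrate at room temperature.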
# [4] = qHTS assay to identify small molecule antagonists of the estrogen receptor alpha (ER-alpha) signaling pathway - cell viability counter screen (AID 743074; calls by dose curve;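 further: HEK293 cells carrying ER-alpha-UAS-bla reporter stimulated with 17beta-estradiol; nearly all actives have a fitted effect of over 45% in size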)
# [5] = target: Estrogen receptor (Homo sapiens) (UniProt P03372); experiment: qHTS assay to identify small molecule agonists of the estrogen receptor alpha (ER-alpha) signaling pathway (AID 743075; calls by dose curve;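 further: HEK293 GripTite cells with ER-alpha and UAS-driven beta-lactamase reporter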; further: potency means the concentration at half of the fitted maximal effect)
# [6] = target: Estrogen receptor (Homo sapiens) (UniProt P03372); experiment: qHTS assay to identify small molecule agonists of the estrogen receptor alpha (ER-alpha) signaling pathway using the BG1 cell line (AID 743079); further: nearly all actives have a fitted effect of over 20% in size; further: potency means the concentration at half of the fitted maximal effect
# [7] = qHTS assay to identify small molecule antagonists of the estrogen receptor alpha (ER-alpha) signaling pathway using the BG1 cell line (AID 743080; calls by dose curve;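 further: BG1 cells stimulated with 17beta-estradiol alongside compound; series mostly up to about 70 µM; nearly all actives have a fitted effect of over 25% in size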)
# Procedure, shortened: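 BG1-Luc-4E2 cells (endogenous full-length ER-alpha, stable 4×ERE-luciferase) were starved 5 days in phenol-red-free medium with 10% charcoal-stripped FBS, plated 24 h, then given compound plus 17beta-estradiol for 21.5 h at 37 C; ONE-Glo luminescence read after 30 min.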
# [8] = qHTS assay to identify small molecule antagonists of the estrogen receptor alpha (ER-alpha) signaling pathway using the BG1 cell line - cell viability counter screen (AID 743081);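 further: compound given together with 17beta-estradiol as the ER stimulus; series mostly up to about 70 µM; nearly all actives have a fitted effect of over 45% in size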
# Aromatase (Homo sapiens) = Aromatase (Homo sapiens) (UniProt P11511); experiment: qHTS assay to identify aromatase inhibitors (AID 743083); further: nearly all actives have a fitted effect of over 55% in size; further: potency means the concentration at half of the fitted maximal effect
# Chain of Aromatase (Homo sapiens) (P11511 whole entry, looked up): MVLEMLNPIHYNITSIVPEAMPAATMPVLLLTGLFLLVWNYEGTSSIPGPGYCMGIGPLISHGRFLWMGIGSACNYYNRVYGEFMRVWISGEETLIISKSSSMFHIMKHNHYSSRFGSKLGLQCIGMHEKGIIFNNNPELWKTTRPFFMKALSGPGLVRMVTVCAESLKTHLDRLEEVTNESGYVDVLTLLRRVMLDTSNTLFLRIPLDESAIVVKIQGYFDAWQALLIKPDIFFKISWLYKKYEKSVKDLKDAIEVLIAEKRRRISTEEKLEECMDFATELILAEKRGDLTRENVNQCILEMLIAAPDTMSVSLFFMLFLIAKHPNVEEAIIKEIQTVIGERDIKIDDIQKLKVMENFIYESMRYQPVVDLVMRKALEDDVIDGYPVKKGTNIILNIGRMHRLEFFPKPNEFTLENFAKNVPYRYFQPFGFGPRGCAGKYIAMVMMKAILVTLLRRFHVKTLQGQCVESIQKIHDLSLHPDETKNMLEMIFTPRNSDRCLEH
# [9] = qHTS assay to identify aromatase inhibitors - cell viability counter screen (AID 743084);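 further: cells stimulated with testosterone during compound exposure; nearly all actives have a fitted effect of over 55% in size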
# [10] = target: Aryl hydrocarbon receptor (Homo sapiens) (UniProt P35869); experiment: qHTS assay to identify small molecule that activate the aryl hydrocarbon receptor (AhR) signaling pathway (AID 743085);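 further: HG2L7.5c1 human HepG2 liver cells with stably integrated DRE-driven firefly reporter; series mostly up to about 70 µM; nearly all actives have a fitted effect of over 15% in size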
# Chain of Aryl hydrocarbon receptor (Homo sapiens) (P35869 whole entry, looked up): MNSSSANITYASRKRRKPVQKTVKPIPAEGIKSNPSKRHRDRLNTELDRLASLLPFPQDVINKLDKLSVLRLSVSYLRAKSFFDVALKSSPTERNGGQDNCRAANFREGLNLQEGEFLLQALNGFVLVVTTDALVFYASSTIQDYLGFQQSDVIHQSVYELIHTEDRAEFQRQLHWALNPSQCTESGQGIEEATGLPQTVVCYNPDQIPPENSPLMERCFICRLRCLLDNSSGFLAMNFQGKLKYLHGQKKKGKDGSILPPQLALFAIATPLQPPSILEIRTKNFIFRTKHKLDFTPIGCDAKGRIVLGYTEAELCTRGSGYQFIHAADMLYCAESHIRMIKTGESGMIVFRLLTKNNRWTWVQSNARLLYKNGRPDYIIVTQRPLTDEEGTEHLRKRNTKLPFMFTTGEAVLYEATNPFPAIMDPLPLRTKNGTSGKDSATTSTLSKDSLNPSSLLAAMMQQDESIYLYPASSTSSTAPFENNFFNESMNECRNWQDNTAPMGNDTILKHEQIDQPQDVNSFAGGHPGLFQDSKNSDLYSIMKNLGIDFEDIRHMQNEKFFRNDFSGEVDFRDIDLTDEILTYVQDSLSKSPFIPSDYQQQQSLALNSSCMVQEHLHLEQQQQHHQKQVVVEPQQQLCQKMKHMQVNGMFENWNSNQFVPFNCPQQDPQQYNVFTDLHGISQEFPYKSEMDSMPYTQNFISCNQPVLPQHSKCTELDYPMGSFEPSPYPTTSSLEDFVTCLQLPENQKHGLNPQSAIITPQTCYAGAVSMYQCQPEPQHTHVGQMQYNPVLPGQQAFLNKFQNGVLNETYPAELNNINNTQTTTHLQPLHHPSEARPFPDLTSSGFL
# Procedure, shortened: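 24 h compound exposure, 37C, HepG2-derived HG2L7.5c1 cells with DRE-responsive luciferase. Readouts: fluorescence viability, then luminescence at room temperature after 30 min.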
# [11] = qHTS assay to identify small molecule that activate the aryl hydrocarbon receptor (AhR) signaling pathway - cell viability counter screen (AID 743086);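 further: HepG2 liver cells carrying the AhR DRE luciferase reporter; series mostly up to about 70 µM; nearly all actives have a fitted effect of over 45% in size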
# Procedure, shortened: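 Cytotoxicity counter screen: CellTiter-Fluor signal (30 min, 37 C) in 4000 HepG2 cells/well carrying the DRE-luciferase reporter, following 24 h compound exposure at 37 C.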
# [12] = target: Peroxisome proliferator-activated receptor gamma (Homo sapiens) (UniProt P37231); experiment: qHTS assay to identify small molecule agonists of the peroxisome proliferator-activated receptor gamma (PPARg) signaling pathway (AID 743094; active means well fitted activation curve with a large enough effect in the signal ratio in the repeat runs, not every such curve was filed as active; inconclusive means weak or mixed curves, or effect the other way; inactive means no such curve, though single readings can be large or run the other way; the % refers to the signal ratio)
# Chain of Peroxisome proliferator-activated receptor gamma (Homo sapiens) (P37231 whole entry, looked up): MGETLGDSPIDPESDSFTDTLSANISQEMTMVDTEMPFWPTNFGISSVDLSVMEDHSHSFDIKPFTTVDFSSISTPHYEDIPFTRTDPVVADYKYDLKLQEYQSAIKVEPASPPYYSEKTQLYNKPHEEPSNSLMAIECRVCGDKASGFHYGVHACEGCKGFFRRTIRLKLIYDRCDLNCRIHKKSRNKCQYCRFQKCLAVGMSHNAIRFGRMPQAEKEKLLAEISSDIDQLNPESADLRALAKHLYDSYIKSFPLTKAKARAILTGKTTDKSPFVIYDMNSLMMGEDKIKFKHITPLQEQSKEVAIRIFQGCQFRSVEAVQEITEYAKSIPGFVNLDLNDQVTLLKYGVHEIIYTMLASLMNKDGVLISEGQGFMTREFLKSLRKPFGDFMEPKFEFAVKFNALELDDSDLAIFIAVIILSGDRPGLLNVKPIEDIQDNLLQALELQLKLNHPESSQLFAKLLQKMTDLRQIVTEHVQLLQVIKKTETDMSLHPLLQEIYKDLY
# Procedure, shortened: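 Agonist activity was taken from a beta-lactamase reporter (FRET substrate, 1 h at room temperature) in HEK293H cells carrying a PPARg UAS-bla construct. Compounds in DMSO were incubated 17 h at 37C after a 5 h cell pre-incubation.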
# [13] = target: Peroxisome proliferator-activated receptor gamma (Homo sapiens) (UniProt P37231); experiment: qHTS assay to identify small molecule antagonists of the peroxisome proliferator-activated receptor gamma (PPARg) signaling pathway (AID 743191; calls by dose curve; further: nearly all actives have a fitted effect of over 30% in size; further: potency means the concentration at half of the fitted maximal effect)
# Procedure, shortened: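 Beta-lactamase reporter under UAS control in HEK293H PPARg-bla cells; compound treatment 17 h at 37C. Read-out: fluorescence intensity after 1 h room-temperature incubation with LiveBLAzer B/G FRET substrate.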
# [14] = qHTS assay for small molecule agonists of the antioxidant response element (ARE) signaling pathway - cell viability counter screen (AID 743203; calls by dose curve; further: nearly all actives have a fitted effect of over 55% in size; further: potency means the concentration at half of the fitted maximal effect)
# Procedure, shortened: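 Viability counter screen: CellTiter-Glo luminescence, read after 30 min at room temperature, in ARE-bla HepG2 wells. Compound exposure lasted 16 h at 37C/5% CO2, following a 5 h pre-incubation of the cells after plating.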
# [15] = qHTS assay for small molecule activators of the heat shock response signaling pathway - cell viability counter screen (AID 743209); further: nearly all actives have a fitted effect of over 50% in size
# Procedure, shortened: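 Cytotoxicity counter screen run in the same wells as the heat-shock bla reporter assay: HeLa HSE-bla cells, 5 h compound exposure at 37 C, viability read by CellTiter-Glo luminescence.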
# [16] = qHTS assay for small molecule activators of the heat shock response signaling pathway (AID 743210; active means well fitted activation curve with a large enough effect in the signal ratio in the repeat runs, with a control signal flat, not every such curve was filed as active; inconclusive means weak or mixed curves; the % refers to the signal ratio; further: series mostly up to about 63 µM)
# Procedure, shortened: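 Compound exposure lasted 5 h at 37 C in HeLa cells carrying a heat-shock-element-driven beta-lactamase reporter. Read-out: fluorescence intensity after 2.5 h room-temperature loading with LiveBLAzer B/G FRET substrate.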
# [17] = qHTS assay to identify small molecule antagonists of the peroxisome proliferator-activated receptor gamma (PPARg) signaling pathway - cell viability counter screen (AID 743194); further: nearly all actives have a fitted effect of over 55% in size
# Procedure, shortened: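 Viability was measured as CellTiter-Glo luminescence in GeneBLAzer PPARg UAS-bla HEK293H cells. These cells had been exposed 17 h at 37 C to compounds together with rosiglitazone at 50 nM final, with the beta-lactamase readout taken in the same wells.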
# [18] = qHTS assay for small molecule agonists of the antioxidant response element (ARE) signaling pathway (AID 743202; active means well fitted activation curve with a large enough effect in the signal ratio in the repeat runs, not every such curve was filed as active; inconclusive means weak or mixed curves, or effect the other way; inactive means no such curve, though single readings can be large or run the other way; the % refers to the signal ratio; further: potency means the concentration at half of the fitted maximal effect)
# Procedure, shortened: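 After 16 hours of compound treatment at 37 C, HepG2 cells with a stably integrated ARE-driven beta-lactamase reporter were loaded 2 hours at room temperature with LiveBLAzer B/G FRET substrate and fluorescence intensity measured.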
Compound,Potency [1],Potency [2],Potency [3],Potency [4],Potency [5],Potency [6],Potency [7],Potency [8],Potency (Aromatase (Homo sapiens)),Potency [9],Potency [10],Potency [11],Potency [12],Potency [13],Potency [14],Potency [15],Potency [16],Potency [17],Potency [18]
C=CS(=O)(=O)O,inactive,inactive,inactive,inactive,inactive,inactive,inactive,inactive,inactive,inactive,inactive,inactive,inactive,inactive,inactive,inactive,inactive,,
O=C(OCc1ccccc1)c1ccc(O)cc1,inactive,inactive,inactive,inactive,54.9 µM [inconclusive] (active),10.6 µM (active) and 12.2 µM (active),,inactive,inactive,inactive,inactive,inactive,inactive,43.6 µM (active),inactive,inactive,inactive,inactive,inactive
O=S(=O)(O)c1ccc2nc(-c3ccccc3)[nH]c2c1,inactive,inactive,,,,,,inactive,inactive,inactive,inactive,inactive,inactive,inactive,20.6 µM (active) and inactive,,inactive,inactive,inactive
O=C1CC2(CCCC2)CC(=O)N1CCCCN1CCN(c2ncccn2)CC1,inactive,inactive,,inactive,,,,inactive,,,,inactive,,,inactive,inactive,inactive,inactive,27.3 µM (active)
CCC(C)(Oc1ccc(C2(c3ccc(OC(C)(CC)C(=O)O)cc3)CCCCC2)cc1)C(=O)O (stereo not drawn),inactive,inactive,inactive,inactive,inactive,inactive,inactive,inactive,inactive,inactive,inactive,inactive,inactive,inactive,inactive,inactive,inactive,,inactive
C=C(C)C(=O)O,inactive,inactive,inactive,inactive,inactive,inactive,inactive,inactive,inactive,inactive,inactive,inactive,inactive,,inactive,inactive,inactive,,
NCCO,inactive,inactive,inactive,inactive,inactive,inactive,inactive,inactive,inactive and 61.1 µM (active),inactive,inactive,inactive,,,inactive,inactive,inactive,inactive,
[Cl][In]([Cl])[Cl],inactive,inactive,inactive,inactive,inactive,,inactive,inactive,inactive,inactive,inactive,inactive,,,inactive,inactive,,,
CCOC(=O)C(C)C(C)=O (stereo not drawn),inactive,inactive,,inactive,,,,inactive,inactive,inactive,inactive,inactive,,,inactive,inactive,,,
Cc1cccc2n[nH]nc12,inactive,inactive,,inactive,,,,inactive,,,,inactive,,,inactive,inactive,inactive,inactive,inactive
c1ccc2n[nH]nc2c1,inactive,inactive,,inactive,,,,inactive,inactive,inactive,inactive,inactive,inactive,inactive,inactive,inactive,inactive,inactive,
CO[Si](OC)(OC)c1ccccc1,inactive,inactive,inactive,inactive,inactive,inactive,inactive,inactive,inactive,inactive,inactive,inactive,,,inactive,,inactive,inactive,
c1cnc2cc3c(cc2n1)C1CNCC3C1,inactive,inactive,inactive,inactive,inactive,inactive,inactive,inactive,inactive,inactive,inactive,,inactive,inactive,inactive,inactive,inactive,inactive,inactive
OCCOCCN1CCN(C(c2ccccc2)c2ccc(Cl)cc2)CC1 (stereo not drawn),26.9 µM (active),inactive,,inactive,,,,inactive,inactive,inactive,,,,,inactive,inactive,,inactive,inactive
